S1P4 antag: S1P4 receptor antagonists, primary screen, cell-based. S1P4-expressing cells, antagonist mode, reporter read-out. Sphingosine 1-phosphate receptor 4 (Homo sapiens), O95977. inhibition, % at 4.98 µM. hit rate 0.26% among 220,000; in the data active = inhibition above about 29%;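 note: 0% = wells stimulated with agonist and 100% = vehicle wells without agonist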
Target sequence (O95977 whole entry, looked up): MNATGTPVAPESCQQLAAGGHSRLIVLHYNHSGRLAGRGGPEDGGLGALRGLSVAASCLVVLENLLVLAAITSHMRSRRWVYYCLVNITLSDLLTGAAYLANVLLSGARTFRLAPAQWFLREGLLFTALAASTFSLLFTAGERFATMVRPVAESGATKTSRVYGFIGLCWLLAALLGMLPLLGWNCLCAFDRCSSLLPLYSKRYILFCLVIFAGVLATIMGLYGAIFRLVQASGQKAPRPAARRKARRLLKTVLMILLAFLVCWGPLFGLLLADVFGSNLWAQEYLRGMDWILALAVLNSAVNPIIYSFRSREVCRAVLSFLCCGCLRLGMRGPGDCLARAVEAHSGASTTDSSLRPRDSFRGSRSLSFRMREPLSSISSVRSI
S1P3 antag-1: S1P3 receptor antagonists, primary screen, cell-based; hit rate 0.27% among 170,000; Sphingosine 1-phosphate receptor 3 (Homo sapiens), Q99500; inhibition, % at 4.98 µM; CHO S1P3 NFAT-BLA reporter, FRET fluorescence, antagonist mode;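 active = inhibition above the plate cutoff, the mean inhibition of test wells on that plate plus 3 SD, cut at about 28% in these data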;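 note: cells challenged with S1P at its EC80 of 0.8 µM; blue over green emission ratio from cleaved BLA substrate after 4 h stimulation; 0% = S1P-stimulated wells and 100% = unstimulated DMSO-only wells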
EP2 mod: EP2 receptor modulators, cAMP readout, primary screen, cell-based, HTRF cAMP, PGE2 stimulation; Prostaglandin E2 receptor EP2 subtype (Homo sapiens), P43116; EP2-expressing cells, cAMP HTRF FRET, PGE2 co-stimulation; induction, % at 25 µM; hit rate 0.83% among 260,000; AID 940, 2007;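 active = compounds whose cAMP rise, as percent of the full-agonist control response, exceeds 60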;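 note: rat C6 glioma line stably carrying human EP2 under a CMV promoter; the protocol text gives 20 µM as final concentration; 100% = response of wells given 1 µM PGE2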
PGE2 EP2 inh: human EP2 receptor antagonists, primary screen, TR-FRET cAMP, C6 glioma cells; hit rate 0.52% among 260,000; inhibition, % at 25 µM; C6 glioma cells expressing human EP2; cells stimulated with saturating PGE2;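 active = percent inhibition above 40 after rounding to a whole number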;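 note: rat C6 glioma host cells with rolipram phosphodiesterase inhibitor present; the protocol text gives 20 µM as final concentration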
S1P4 ag: S1P4 receptor agonists, primary screen, cell-based | hit rate 0.35% among 220,000 | S1P4-expressing cell line, agonist reporter assay | AID 1509, 2009 | activation, % at 4.98 µM | Sphingosine 1-phosphate receptor 4 (Homo sapiens), O95977; in the data active = activation above about 11%;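 note: 0% = DMSO vehicle and 100% = reference agonist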
S1P3 antag-2: S1P3 receptor antagonists, retest, confirmation, cell-based. shares compounds with S1P3 antag-1. CHO S1P3 NFAT-BLA reporter, FRET, antagonist mode. inhibition, % at 4.98 µM. hit rate 30% among 240;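 active = inhibition above the hit threshold that was computed for the earlier primary screen, cut at about 30% in these data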;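 note: 0% = S1P-stimulated wells and 100% = unstimulated DMSO-only wells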
EP2 confirm: cAMP induction in EP2, EP4, beta2-AR and parental cells, confirmation, counter-screen for EP2 modulator project, cell-based, five parallel assays, C6 glioma, HEK293 | hit rate 47% among 1,300 | shares compounds with EP2 mod | AID 1080, 2008 | calls only at 20 µM (by protocol) | cAMP HTRF induction; plus low (about EC15) PGE2 agonist;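 active = cAMP induction above 50% in the main assay while under 30% in all four parallel counter assays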;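 note: rat C6 glioma cells stably expressing human EP2 receptor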
S1P4 ag conf: S1P4 receptor agonists, retest, confirmation, cell-based, high throughput; shares compounds with S1P4 ag; S1P4 agonist cell-based reporter assay; activation, % at 4.98 µM; hit rate 7% among 740; in the data active = activation above about 12%;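 note: 0% = vehicle and 100% = full reference agonist response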
S1P1 ag: S1P1 receptor agonists, human, counter-screen for S1P4 agonist project, cell-based | S1P1 agonist cell-based assay, activation | hit rate 4% among 740 | activation, % at 4.98 µM | shares compounds with S1P4 ag; in the data active = activation above about 21%;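 note: 0% = vehicle wells and 100% = reference agonist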
S1P4 antag cf: S1P4 receptor antagonists, human, confirmation, cell-based; shares compounds with S1P4 antag; S1P4-expressing cell line, antagonist mode, reporter read-out; inhibition, % at 4.98 µM; hit rate 71% among 520; AID 1524, 2009; in the data active = inhibition above about 30%
S1P1 antag: S1P1 receptor antagonists, human, counter-screen for S1P4 antagonist project, cell-based | cell-based S1P1 antagonist counterscreen, inhibition | shares compounds with S1P4 antag | inhibition, % at 4.98 µM | hit rate 37% among 520; in the data active = inhibition above about 40%;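 note: receptor stimulated with S1P near its EC80; 0% = agonist stimulated wells and 100% = vehicle only wells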
Active calls of the source: *; i = inactive; nt = no result given; + = active, no number; ! = a repeat was not active. An excerpt weighted towards active compounds, which were near 1.9% of everything screened.

SMILES | S1P4 antag | S1P3 antag-1 | EP2 mod | PGE2 EP2 inh | S1P4 ag | S1P3 antag-2 | others
CCCCN(C)CC(O)Cn1cc(/C=C/C(=O)c2cccs2)c2ccccc21 (centres undefined) | 47* | 33* | -38 | 3 | 2 | 16 | S1P4 antag cf=61*;S1P1 antag=88*
CCOCCCNS(=O)(=O)c1ccc(NC(=O)CN2C(=O)c3ccccc3C2=O)cc1 | -21 | -10 | 1 | 4 | 1 | nt
O=C(CSc1nnc(-c2ccccc2Cl)o1)N1c2ccccc2Sc2ccccc21 | nt | nt | -41 | 8 | nt | nt
OC(CNCCc1ccccc1)COc1ccc(OCC(O)CNCCc2ccccc2)cc1 (centres undefined) | 32* | 9 | -52 | 14 | -1 | nt | S1P4 antag cf=55*;S1P1 antag=39
S=c1[nH]nc(-c2ccco2)n1/N=C/c1cccs1 | -5 | -12 | 8 | 12 | 0 | nt
CN(C)c1ccc(/C=C/c2ccc3ccccc3n2)cc1 | 32* | 46* | -57 | 10 | 20* | 45* | S1P4 ag conf=5;S1P1 ag=-18;S1P4 antag cf=63*;S1P1 antag=44*
O=C(O)CCS(=O)(=O)c1nc(-c2cccs2)cc(C(F)(F)F)n1 | -14 | nt | 32 | 9 | 3 | nt
Oc1ccccc1-c1nc(/C=C/c2ccccc2)nn1-c1ccccc1 | 16 | -3 | 50 | 14 | 0 | nt
S=c1[nH]nc(Cc2ccccc2)n1Cc1ccco1 | 6 | -21 | 53 | -1 | 0 | nt | EP2 confirm=i
CN(C)C(=O)CNc1n[nH]c(=S)[nH]c1=O | 14 | -6 | -4 | 28 | -2 | nt
CCOC(=O)COc1cccc2c(=O)n(CC(=O)NCc3ccc(F)cc3)ccc12 | 33* | 30* | -23 | 7 | -1 | 0 | S1P4 antag cf=30*;S1P1 antag=73*
CC(=O)c1ccc(Nc2c3c(nc4ccccc24)CCCC3)cc1 | -21 | 29* | 9 | 12 | 27* | -1 | S1P4 ag conf=-1;S1P1 ag=-2
Cc1ccc(Nc2cc(C)nn2-c2nc(C)cc(=O)[nH]2)cc1 | 92* | 6 | 42 | 9 | 2 | nt | S1P4 antag cf=114*;S1P1 antag=95*
CCOc1ccc(CCNC(=O)COC(=O)c2cccc(OC)c2O)cc1OCC | -18 | 5 | -4 | 10 | 13* | nt | S1P4 ag conf=-3;S1P1 ag=-2
Clc1ccc(Cl)c(-c2ccc(/C=N/c3ncn[nH]3)o2)c1 | -11 | nt | 71* | 30 | 2 | nt | EP2 confirm=i
O=C(Nc1ccc(F)cc1)Nc1cc(OCC(F)(F)F)cc(OCC(F)(F)F)c1 | 100* | 35* | 2 | 7 | -1 | 10 | S1P4 antag cf=110*;S1P1 antag=-29
CC(C)NC(=O)NC(=O)CSc1nnc(COc2ccccc2F)n1C(C)C1CC2CCC1C2 (centres undefined) | 15 | nt | 57 | 6 | 0 | nt | EP2 confirm=i
CCOP(=O)(OCC)c1nc(-c2cccc3ccccc23)oc1N1CCCCC1 | 5 | -9 | 69* | 7 | 0 | nt | EP2 confirm=+
Cc1cc2nnc(SCC(=O)NNC(=O)COc3ccc(Cl)cc3)n2c2ccccc12 | nt | nt | -50 | 34 | nt | nt
CCOC(=O)c1c(-c2ccc(OC)cc2)csc1NC(=O)CC | nt | nt | 50 | 5 | nt | nt
Cc1ccn2cc(C(=O)NCc3ccco3)nc2c1 | 1 | 30* | 3 | 5 | 1 | -13
CC(Oc1ccccc1Cl)C(=O)N1CCOCC1 (centres undefined) | -4 | 46* | 1 | 8 | 2 | -19
CC1CCN(C(=O)CSc2nc(-c3ccco3)cc(C(F)(F)F)n2)CC1 | nt | nt | -7 | 12 | nt | nt
COCCNC(=S)N/N=C/c1ccc(-c2ccc([N+](=O)[O-])cc2)o1 | 13 | 31* | -25 | 5 | -1 | 32*
CCOc1ccc(Cc2nccc3cc(OCC)c(OCC)cc23)cc1OCC | nt | nt | 47 | 6 | nt | nt
SMILES | S1P4 antag | S1P3 antag-1 | EP2 mod | PGE2 EP2 inh | S1P4 ag | S1P3 antag-2 | others
O=C1N/C(=N\S(=O)(=O)Cc2ccccc2)S/C1=C/c1cc([N+](=O)[O-])ccc1O | 44* | 32* | -24 | 11 | 0 | 25 | S1P4 antag cf=59*;S1P1 antag=50*
CCC1(CC)Cc2ccccc2-c2nc(NCCO)[nH]c(=O)c21 | 7 | nt | 69*! | 16 | 1 | nt | EP2 confirm=i
CSC1=NC(C)(C)CC(C)O1 (centres undefined) | nt | nt | 18 | 7 | nt | nt
CN(C(=O)CC1C(=O)NCCN1CC(c1ccccc1)c1ccccc1)C(C1CC1)C1CC1 (centres undefined) | 7 | 29* | 15 | 6 | -1 | 3
CCCn1cnc2sc(C(N)=O)c(C)c2c1=O | 5 | nt | 2 | 8 | 3 | nt
C=CCNCC(=O)N1N=C(c2ccc3ccccc3c2)CC1c1ccc(OC)cc1 (centres undefined) | 1 | 31* | 20 | 6 | 0 | 2
CCN(CC)c1ccc(/C=C/c2cc(-c3ccccc3)c3ccccc3n2)cc1 | 46* | 76* | -22 | 10 | 8 | 90* | S1P4 antag cf=91*;S1P1 antag=104*
Cc1ccccc1-c1nc(CS(=O)CC(=O)NCCCN(C)c2ccccc2)c(C)o1 (centres undefined) | -17 | 6 | -17 | 5 | 0 | nt
CCOC(=O)C1=C(C)OC(N)=C(C#N)C1c1cc(C)sc1C (centres undefined) | -5 | nt | 53 | -2 | 0 | nt | EP2 confirm=i
CC(=O)Oc1ccc2cc(-c3nc4ccccc4n3C)c(=O)oc2c1 | 36* | -25 | -3 | 6 | 30* | nt | S1P4 ag conf=15*;S1P1 ag=12;S1P4 antag cf=37*;S1P1 antag=-53
Cc1ccc(NC(=O)C(OC(=O)c2ccc(C=O)cc2)c2ccccc2)cc1Cl (centres undefined) | -1 | 30* | 39 | 11 | -1 | 19
NNC(=O)CNC(c1ccccc1)c1cc(Br)ccc1NC(=O)c1cccc(Cl)c1 (centres undefined) | -20 | 8 | 28 | 4 | 1 | nt
CCCS(=O)(=O)C(=C(Nc1ccc(OC)cc1)Nc1ccc(OC)cc1)S(=O)(=O)CCC | -3 | nt | 32 | 11 | 0 | nt

Screens (PubChem)
